# Results: PubChem BioAssay (NCATS)
# Inconclusive results are not listed. Where a call stands in place of a potency, no number is given. Active and inactive are the calls of the source. Unless noted, calls come from the whole dose curve; as a rule, active = well fitted curve in the direction sought with a large enough effect; inconclusive = small, poorly fitted or top-dose-only effect, or another doubt; inactive = no such curve, though single readings can be large; an effect the other way counts as inactive or inconclusive.
# Key:
# [1] = NCATS anti-infectives library activity on HEK293 viability as a counter-qHTS vs the C. elegans viability qHTS (AID 1745854); details: HEK293 viability counter-screen; series mostly up to 41.8 µM
# Procedure, shortened: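 CellTiter-Glo luminescence, read on a CCD imager, scored viability of HEK293 cells after 24 hr compound exposure at 37C. Library tested in several concentrations, 1:5 steps, up to 41.7 uM; digitonin served as control.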
# [2] = biological target: Glutathione peroxidase 1 (Homo sapiens) (UniProt P07203); experiment: Primary qHTS Assay for Inhibitors of Recombinant Selenoprotein Glutathione Peroxidase 1 (GPX1) (AID 1845191); details: recombinant GPX1, GR-coupled NADPH fluorescence, 15 min; series mostly up to 48.8 µM; note: nearly all actives have a fitted effect of over 65% in size; note: potency is the fitted concentration of half-maximal effect
# Procedure, shortened: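 GPX1 10 nM, GR 100 nM, GSH 1 mM, NADPH 0.5 mM, CHP 0.5 mM (final). 30-min cpd preincubation, RT. Ex340/Em450 read t=0, t=15 min.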
# [3] = biological target: Phospholipid hydroperoxide glutathione peroxidase GPX4 (Homo sapiens) (UniProt P36969); experiment: Primary qHTS Assay for Inhibitors of Recombinant Selenoprotein Glutathione Peroxidase 4 (GPX4) (AID 1845192); details: recombinant GPX4, GR-coupled NADPH fluorescence, 15 min; series mostly up to 50 µM; note: nearly all actives have a fitted effect of over 65% in size
# Procedure, shortened: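 qHTS, GR-coupled: GPX4 200 nM + cpd 30 min RT → GSH 1 mM, NADPH 0.5 mM, GR 100 nM → CHP 0.5 mM start; fluor 340/450 at t0 and t15 min; no-enzyme wells as control.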
# [4] = biological target: Phenylethanolamine N-methyltransferase (Homo sapiens) (UniProt P11086); experiment: Confirmatory Screen for Target Class Profiling of Small Molecule Inhibitors of Methyltransferases (AID 1745852); details: MTase-Glo luminescence, SAH detection, recombinant enzyme; measured here: PNMT max response; stronger effect = lower value
# [5] = biological target: Metallo-beta-lactamase type 2 (Klebsiella pneumoniae) (UniProt C7C422); experiment: qHTS to identify inhibitors of the New Delhi Metallo-beta-lactamase (NDM): assay validation screen against the NCATS LOPAC Collection (AID 1794843); details: NDM-1 enzyme, nitrocefin hydrolysis, absorbance 485 nm; series mostly up to 38.4 µM
# Procedure, shortened: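 Absorbance at 485 nm from nitrocefin turnover (50 uM solution added), read at plateau, gives the read-out. Compounds in DMSO were incubated first with 2 nM final NDM-1 in pH 7.0 HEPES buffer containing 1 uM ZnSO4 and 0.01% Tween20.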
# [6] = NCATS anti-infectives library activity on the primary C. elegans qHTS viability assay (AID 1745855; calls by dose curve; note: potency is the fitted concentration of half-maximal effect); details: C. elegans worm area imaging, day 7
# Procedure, shortened: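 Titration-based screen in worms: eggs hatched overnight in M9, L1 larvae fed TOP10 capsules in S medium with compound, incubated 21 °C for 7 days; fluorescent objects gated by size and intensity at days 0, 3 and 7.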
# [7] = HepG2 viability counterscreen (readout 2: ATP content) against the NCATS DSHEA and TCM libraries (AID 1794840); details: ATP content luminescence; series mostly up to 27.3 µM;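 note: HepG2 cells exposed to substances for about 24 h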
# Procedure, shortened: (§1)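 1,000 HepG2 cells/well, 4 h attach; compounds ~24 h, 37C/5% CO2. Readout 1: GF-AFC 25 uM final, 30 min, fluorescence 380/510 nm. Readout 2: CellTiter-Glo, 30 min RT, luminescence.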
# [8] = HepG2 viability counterscreen (readout 1: protease activity) against the NCATS DSHEA and TCM libraries (AID 1794841); details: qHTS concentration series; series mostly up to 27.3 µM;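 note: cells exposed to compounds for about 24 h before the protease read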
# Procedure, shortened: as §1
# [9] = KB-3-1 P-gp reporter qHTS against the NCATS DSHEA and TCM libraries (AID 1919975); details: KB-3-1 parental cells, CellTiter-Glo luminescence viability, 72 h; series mostly up to 26.1 µM
# Procedure, shortened: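 CellTiter-Glo luminescence viability readout; KB-3-1 parental cells, 500/well, attached ~4 h, then compound for ~72 h, 37C, 5% CO2. Bortezomib intraplate control.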
# [10] = qHTS Counterscreen for compound interference against the NCATS DSHEA and TCM libraries (AID 1919978); details: firefly luciferase detection reagent interference, luminescence;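 note: compounds preincubated with 1 µM D-luciferin or buffer before detection reagent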
# Procedure, shortened: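 Luminescence counterscreen for detection-kit interference: compounds at 19.5 nM–39.8 uM final, 15 min RT with 1 uM D-luciferin or buffer only; detection reagent added, 30 min RT, then read.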
# Chain of Phenylethanolamine N-methyltransferase (Homo sapiens) (P11086 whole entry, looked up): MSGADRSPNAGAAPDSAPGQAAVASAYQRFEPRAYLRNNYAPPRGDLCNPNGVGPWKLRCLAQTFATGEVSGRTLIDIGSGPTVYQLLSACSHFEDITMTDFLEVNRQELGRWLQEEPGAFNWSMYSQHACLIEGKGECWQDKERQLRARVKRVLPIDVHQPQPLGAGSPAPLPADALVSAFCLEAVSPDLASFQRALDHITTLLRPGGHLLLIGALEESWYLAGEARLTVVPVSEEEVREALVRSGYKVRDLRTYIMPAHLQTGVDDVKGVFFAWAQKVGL
# Chain of Glutathione peroxidase 1 (Homo sapiens) (P07203 whole entry, looked up): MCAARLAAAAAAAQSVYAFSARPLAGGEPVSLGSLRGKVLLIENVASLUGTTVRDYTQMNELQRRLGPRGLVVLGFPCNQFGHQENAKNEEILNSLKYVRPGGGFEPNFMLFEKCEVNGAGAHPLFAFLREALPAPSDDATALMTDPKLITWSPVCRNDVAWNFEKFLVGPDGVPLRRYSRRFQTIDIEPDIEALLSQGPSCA
# Chain of Phospholipid hydroperoxide glutathione peroxidase GPX4 (Homo sapiens) (P36969 whole entry, looked up): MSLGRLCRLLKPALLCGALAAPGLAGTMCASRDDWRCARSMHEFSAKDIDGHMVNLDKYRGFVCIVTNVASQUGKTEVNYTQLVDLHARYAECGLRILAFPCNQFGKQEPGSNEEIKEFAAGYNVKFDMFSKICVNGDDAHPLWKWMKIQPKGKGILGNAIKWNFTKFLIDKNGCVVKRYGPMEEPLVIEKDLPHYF
# Chain of Metallo-beta-lactamase type 2 (Klebsiella pneumoniae) (C7C422 whole entry, looked up): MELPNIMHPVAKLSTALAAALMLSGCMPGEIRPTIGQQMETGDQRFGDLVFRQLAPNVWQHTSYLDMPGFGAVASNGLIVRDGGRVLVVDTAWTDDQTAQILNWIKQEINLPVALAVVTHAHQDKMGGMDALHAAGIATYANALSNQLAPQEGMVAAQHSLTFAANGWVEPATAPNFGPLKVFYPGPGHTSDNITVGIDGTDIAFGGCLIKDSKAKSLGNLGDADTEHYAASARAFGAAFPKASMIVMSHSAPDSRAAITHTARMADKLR
smiles,measurement,setting,value
CCCCCCOc1ccccc1C(N)=O,outcome,[1],inactive
same,Potency,[2],inactive
same,Potency,[3],inactive
O=Nc1ccc2oc(=O)ccc2c1,activity,[4],5.38%
same,Potency,[5],inactive
same,Potency,[2],inactive
same,Potency,[3],inactive
Oc1ccc(C2CNCc3sccc32)cc1O (stereo not drawn),activity,[4],0.43%
same,Potency,[5],inactive
same,Potency,[2],inactive
same,Potency,[3],inactive
N=c1ccn2c(n1)O[C@H]1[C@H](O)[C@@H](CO)O[C@H]12,outcome,[1],inactive
same,Potency,[5],inactive
same,Potency,[2],inactive
same,Potency,[3],inactive
CC[C@@H](C)[C@H]1O[C@]2(CC[C@@H]1C)C[C@@H]1C[C@@H](C/C=C(\C)[C@@H](O[C@H]3C[C@H](OC)[C@@H](O[C@H]4C[C@H](OC)[C@@H](O)[C@H](C)O4)[C@H](C)O3)[C@@H](C)/C=C/C=C3\CO[C@@H]4[C@H](O)C(C)=C[C@@H](C(=O)O1)[C@]34O)O2,outcome,[1],inactive
same,Potency,[6],0.0058 µM (active)
same,Potency,[2],inactive
same,Potency,[3],inactive
CCCCCCCCCCCCCCCCCC(=O)O,outcome,[7],inactive
same,outcome,[8],inactive
same,Potency,[2],inactive
same,Potency,[3],inactive
same,outcome,[9],inactive
same,max response,[10],4.77% (inactive)
COC1=C(OC)C(=O)c2ccccc2C1=O,activity,[4],-70.6%
same,Potency,[5],inactive
same,Potency,[2],inactive
same,Potency,[3],inactive
Nc1ccn([C@H]2O[C@H](CO)[C@@H](O)C2(F)F)c(=O)n1,Potency,[5],inactive
COc1ccc(Br)cc1S(=O)(=O)NC(=O)/C=C/c1ccccc1Cc1ccc2ccccc2c1,activity,[4],0.509%
same,Potency,[5],inactive
same,Potency,[2],inactive
same,Potency,[3],inactive
CCC1C(=O)OCC1Cc1cncn1C (stereo not drawn),Potency,[5],inactive
same,Potency,[2],inactive
same,Potency,[3],inactive
O=C(c1ccc(Cl)cc1)N1CCN(c2ccc([N+](=O)[O-])c3ncccc23)CC1,Potency,[5],inactive
same,Potency,[2],inactive
Cc1cc(NC(=O)Nc2ccc3c(ccn3C)c2)sn1,Potency,[5],inactive
same,Potency,[2],inactive
same,Potency,[3],inactive
CCCC(CCC)C(=O)OC1CC2CCC(C1)[N+]2(C)C (stereo not drawn),Potency,[5],inactive
same,Potency,[2],inactive
NC(=O)C(=O)O,Potency,[5],inactive
same,Potency,[2],inactive
same,Potency,[3],inactive
O=C(c1ccc(OCCCc2cnc[nH]2)cc1)C1CC1,Potency,[5],inactive
same,Potency,[2],inactive
same,Potency,[3],inactive
CCNC(=O)[C@H]1O[C@@H](n2cnc3c(N)nc(NCCc4ccc(CCC(=O)O)cc4)nc32)[C@H](O)C1O (stereo partly drawn),Potency,[5],inactive
same,Potency,[2],inactive
same,Potency,[3],inactive
C=CC(N)CCC(=O)O (stereo not drawn),Potency,[5],inactive
same,Potency,[2],inactive
same,Potency,[3],inactive
CO/N=C(\C(=O)N[C@@H]1C(=O)N2C(C(=O)O)=C(COC(C)=O)CS[C@H]12)c1csc(N)n1,Potency,[5],inactive
same,Potency,[2],8.06 µM (active)
CCN1/C(=C/C(C)=O)Sc2ccc(OC)cc21,Potency,[5],inactive
same,Potency,[2],inactive
same,Potency,[3],inactive
Nc1nc2c(ncn2[C@@H]2O[C@H](CO)[C@@H](O)[C@@H]2O)c(=O)[nH]1,Potency,[5],inactive
same,Potency,[2],inactive
CCOC(=O)C1=C(C)NC(C)=C(C(=O)OCC)C1c1c(F)c(F)c(F)c(F)c1F,Potency,[5],inactive
same,Potency,[2],inactive
Nc1nc(SCc2ccc([N+](=O)[O-])cc2)c2ncn([C@@H]3O[C@H](CO)[C@@H](O)[C@H]3O)c2n1,Potency,[5],inactive
same,Potency,[2],inactive
same,Potency,[3],inactive
CNC(=O)[C@H]1O[C@@H](n2cnc3c(NCc4cccc(I)c4)ncnc32)[C@H](O)[C@@H]1O,Potency,[5],inactive
same,Potency,[2],inactive
same,Potency,[3],inactive
CCCCCCCCCCCCCCCCCCN(CCCCCCCCCCCCCCCCCC)CCCN(CCO)CCO,Potency,[5],inactive
same,Potency,[2],inactive
same,Potency,[3],inactive
O=c1cc(-c2ccccc2)oc2c(O)c(O)ccc12,Potency,[5],inactive
same,Potency,[2],inactive
Nc1ncnc2c1ncn2[C@@H]1O[C@H](COP(=O)(O)OP(=O)(O)OP(=O)(O)OP(=O)(O)OC[C@@H]2O[C@H](n3cnc4c(N)ncnc43)[C@@H](O)[C@H]2O)[C@@H](O)[C@H]1O,Potency,[5],inactive
same,Potency,[2],inactive
CC(=O)SCC[N+](C)(C)C,Potency,[5],inactive
same,Potency,[2],inactive
O=C(O)c1cc(=O)c2c(Cl)cc(Cl)cc2[nH]1,Potency,[5],inactive
same,Potency,[2],inactive
same,Potency,[3],inactive
O=c1[nH]c2cc(C(F)(F)F)ccc2n1-c1cc(C(F)(F)F)ccc1O,Potency,[5],inactive
same,Potency,[2],inactive
same,Potency,[3],inactive
Nc1ccn([C@@H]2O[C@H](CO)[C@@H](O)[C@@H]2O)c(=O)n1,Potency,[5],inactive
same,Potency,[2],inactive
O=[N+]([O-])c1ccc(CSc2ncnc3c2ncn3[C@@H]2O[C@H](CO)[C@@H](O)[C@H]2O)cc1,Potency,[5],inactive
same,Potency,[2],inactive
same,Potency,[3],inactive
Nc1nc(Nc2ccccc2)nc2c1ncn2[C@@H]1O[C@H](CO)[C@@H](O)[C@H]1O,Potency,[5],inactive
same,Potency,[2],inactive
C[N+]1(C)CCC(OC(=O)C(c2ccccc2)c2ccccc2)CC1,Potency,[5],inactive
same,Potency,[2],inactive
same,Potency,[3],inactive
N[C@H](CCCP(=O)(O)O)C(=O)O,Potency,[5],inactive
same,Potency,[2],inactive
O=C1NC(O)=NC1(c1ccccc1)c1ccccc1,Potency,[5],inactive
same,Potency,[2],inactive
C[N+]1(C)C2CC(OC(=O)[C@H](CO)c3ccccc3)CC1C1OC12 (stereo partly drawn),Potency,[5],inactive
same,Potency,[2],inactive
CC1OC1P(=O)(O)O (stereo not drawn),Potency,[5],inactive
same,Potency,[2],inactive
CC(C)CC(NP(=O)(O)O[C@@H]1O[C@@H](C)[C@H](O)[C@@H](O)[C@H]1O)C(=O)NC(Cc1c[nH]c2ccccc12)C(=O)O (stereo partly drawn),Potency,[5],inactive
same,Potency,[2],inactive
same,Potency,[3],inactive
O=C(/C=C/c1ccc(O)cc1)c1ccc(O)cc1O,Potency,[5],inactive
same,Potency,[2],inactive
NCCCCCCCCCCN,Potency,[5],inactive
same,Potency,[2],inactive
same,Potency,[3],inactive
NC(=O)C1=CN(C2OC(COP(=O)(O)OP(=O)(O)OC[C@H]3O[C@@H](n4cnc5c(N)ncnc54)[C@H](OP(=O)(O)O)[C@@H]3O)C(O)C2O)C=CC1 (stereo partly drawn),Potency,[5],inactive
same,Potency,[2],inactive
same,Potency,[3],inactive
Brc1c(Br)c(Br)c2n[nH]nc2c1Br,Potency,[5],inactive
same,Potency,[2],inactive
same,Potency,[3],inactive
CC12C(=O)OC(=O)C1(C)C1CCC2O1 (stereo not drawn),Potency,[5],inactive
same,Potency,[2],inactive
COc1ccc(C(=O)/C(Cc2cc(OC)c(OC)c(OC)c2)=C(\C(=O)O)c2ccc3c(c2)OCO3)cc1,Potency,[5],inactive
same,Potency,[2],inactive
same,Potency,[3],inactive
CC(N)C(=O)OC(C)(C)Cc1ccc(Cl)cc1 (stereo not drawn),Potency,[5],inactive
same,Potency,[2],inactive
O=C(/C=C/c1ccc(O)c(O)c1)OCCc1ccccc1,Potency,[5],inactive
same,Potency,[2],inactive
same,Potency,[3],inactive
